Screening data (PubChem)
G9a inh: qHTS Assay for Inhibitors of Histone Lysine Methyltransferase G9a; Histone-lysine N-methyltransferase EHMT2 (Homo sapiens), Q96KQ7; G9a H3K9 monomethylation, AlphaScreen, 2 h; Potency, µM (series often up to 102 µM), without a hit: at the top dose activity, negative = inhibition, usual class: inhibitors; actives 8.8% (n = 350,000); further: on the % scale 0 is the no-effect control and ±100 the full control effect; nearly all actives have a fitted effect of over 75% in size
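Methyltransferase reactions run at room temperature for 2 h (20 nM enzyme, 500 nM biotin-H3K9 peptide, 20 uM SAM) after a 15 min compound preincubation; product detected by AlphaScreen beads and anti-H3K9me1 antibody.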
BAZ2B inh: qHTS Assay for Inhibitors of BAZ2B. actives 4.4% (n = 360,000). AlphaScreen BAZ2B-H3K14Ac peptide displacement. Potency, µM (titrated, usually from 114 µM), inactives show top-dose activity change, negative = inhibition, actives largely listed as inhibitors. AID 504333, 2011. Bromodomain adjacent to zinc finger domain protein 2B (Homo sapiens), Q9UIF8; further: on the % scale 0 is the no-effect control and ±100 the full control effect; nearly all actives have a fitted effect of over 60% in size
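AlphaScreen luminescence quantifies BAZ2B engagement of H3K14Ac peptide; the protein and biotinylated peptide are both at 50 nM final, buffer PBS pH 7.4 with 0.01% Tween-20, all steps at room temperature.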
L3MBTL1 block: qHTS Assay for the Inhibitors of L3MBTL1; AlphaScreen L3MBTL1–H3K9me1 peptide binding; Potency, µM (titrated, usually from 57.1 µM), for the others: at the top dose activity, negative = inhibition, hits mostly inhibitors; actives 0.66% (n = 230,000); further: on the % scale 0 is the no-effect control and ±100 the full control effect; nearly all actives have a fitted effect of over 60% in size
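Read-out is AlphaScreen signal from streptavidin donor and nickel chelate acceptor beads (10 ug/mL final each) bridging L3MBTL1 (50 nM) and biotinylated K9-monomethylated H3(1-15) peptide (75 nM), after 30 min compound exposure at room temperature.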
HP1b chromo inh: HTS for Inhibitors of HP1-beta Chromodomain Interactions with Methylated Histone Tails; Chromobox protein homolog 1 (Homo sapiens), P83916; AlphaScreen HP1-beta / biotin-H3K9me3 peptide binding; Potency, µM (doses to about 114 µM), without a hit: at the highest dose activity change, negative = inhibition, hits mostly inhibitors; actives 0.56% (n = 390,000); further: nearly all actives have a fitted effect of over 70% in size
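Compound inhibition of the preformed complex between 50 nM HP1-beta and 50 nM biotinylated H3K9me3 peptide was read by AlphaScreen. Buffer was PBS pH 7.4 with 0.01% Tween-20. Incubations ran 30 min at room temperature, with 10 ug/mL donor/acceptor beads.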
JMJD2A Tudor inh: qHTS Assay for Inhibitors of JMJD2A-Tudor Domain. actives 4.4% (n = 390,000). Potency, µM (series often up to 114 µM), for the others: top-dose activity change, negative = inhibition, most hits filed as inhibitors. AlphaScreen JMJD2A-Tudor / H3K4me3 peptide binding. Lysine-specific demethylase 4A (Homo sapiens), O75164; further: on the % scale 0 is the no-effect control and ±100 the full control effect; nearly all actives have a fitted effect of over 50% in size
Sfp PPTase inh: qHTS Assay for Inhibitors of Bacillus subtilis Sfp phosphopantetheinyl transferase (PPTase). Potency, µM, for inactives: largest response in the series, negative = inhibition, actives largely listed as inhibitors. 4'-phosphopantetheinyl transferase ffp (Bacillus subtilis), Q9F4F7. actives 3.5% (n = 310,000). Biochemical Sfp PPTase activity, qHTS. AID 1490, 2009;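 further: the enzyme is Sfp with the accession as filed and its product quenches rhodamine fluorescence; 0% = enzyme reaction without inhibitor and -100% = no enzyme wells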
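Reaction rates are the 30-min fluorescence difference (ex 525, em 598 nm) in wells containing 15 nM Sfp, 5 uM rhodamine-CoA and 12.5 uM BHQ-2-YbbR at pH 7.6 with 10 mM MgCl2.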
Starred values were filed as active, the others as inactive; ? = inconclusive; nt = no result given; ! = repeats disagree; [ ] = remark or other dose. Most compounds without a hit are left out; they make up all but 12% or so of the library. The call rests on the fitted dose curve; in most records, active means well fitted curve in the direction sought with a large enough effect; inconclusive means small, poorly fitted or top-dose-only effect, or another doubt; inactive means no such curve, though single readings can be large; an effect the other way counts as inactive or inconclusive. Potency means the concentration at half of the fitted maximal effect.

SMILES	G9a inh	BAZ2B inh	L3MBTL1 block	HP1b chromo inh	JMJD2A Tudor inh	Sfp PPTase inh
Cc1ccn2c(Nc3ccccc3)c(-c3c[nH]c4ccccc34)nc2c1	8.9µM*	10µM*	nt	?	22µM*	nt
COc1cc(Cl)c(NS(=O)(=O)c2ccc3c(c2)CC(C)N3C(=O)C2CCC2)c(OC)c1 (stereo not given)	0%[59 µM]	-1%	nt	15%	-16%	nt
CCOc1ccccc1C(=O)N(Cc1ccc(N(C)C)cc1)CC1CCCO1 (stereo not given)	?	?	nt	-20%	?	nt
Oc1c(C2=NCCNC(C(F)(F)F)=C2)ccc2ccccc12	-108%[59 µM]	25µM*	-15%	?	50µM*	-23%
Cn1c2ccc(F)cc2c2nnc(SCC(=O)Nc3cccc(O)c3)nc21	nt	3%	-1%	24%	-12%	1%
S=c1nccc(-c2ccc(Cl)cc2)[nH]1	-31%	13%	1%	13%	-20%	-11%
COC(=O)CCC(=O)c1oc2ccc(Cl)cc2c1NC(=O)CCCN1C(=O)c2ccccc2C1=O	-16%[0.0925 µM]	7%	5%	16%	-2%	35µM*
Cc1ccc(C(=O)c2sc(Nc3ccc(F)cc3)nc2N)c(C)c1	?	40µM*	nt	?	79µM*	nt
Cc1ccc(-n2c(Cc3cccs3)nnc2SCC(=O)Nc2ccc(S(N)(=O)=O)cc2)cc1	45µM*	4%	-4%	6%	-26%	10%
c1ccc(C(c2ccccc2)N2CC3(CCNCC3)C2)cc1	-2%[12.7 µM]	nt	nt	nt	nt	-18%
COc1ccccc1N1CCN(CCCNc2cc(=O)n(C)c(=O)n2C)CC1	22µM*!	-7%	nt	nt	nt	10%
Cc1nc2nc(SCC(=O)O)nn2c(C)c1Cc1ccccc1Cl	28µM*	8%	nt	38%	7%	-28%
CCOC(=O)c1c(N)n(-c2cccc(OC)c2)c2nc3ccccc3nc12	-8%[59 µM]	-3%	nt	33%	-3%	nt
N#C/C(=C\Nc1ccc2cn[nH]c2c1)c1nc(-c2ccc(Cl)cc2)cs1	123%[59 µM]	12%	nt	26%	0%	56µM*
CC(C)(C)NC(=O)C(c1ccncc1)N(C(=O)Cn1nnc(-c2ccc(F)cc2)n1)c1ccc(F)cc1 (stereo not given)	3%[12.7 µM]	-4%	7%	19%	-11%	-2%
CCC1(c2ccc(F)cc2)NC(=O)N(CC(=O)Nc2cccnc2Cl)C1=O (stereo not given)	?	0%	3%	50%	-21%	nt
Cc1csc2nc(CNC(=O)CCC(=O)O)cn12	50µM*	-1%	6%	29%	-20%	6%
CCOc1ccccc1NC(=O)CSc1nnc(-c2ccco2)n1Cc1ccco1	18µM*	?	-2%	7%	-34%	-11%
CCOC(=O)N1CCC(NC(=O)c2ccc3c(Cl)c4c(nc3c2)CCCC4)CC1	-25%	7%	14%	13%	-12%	25µM*
COc1cccc(-c2cc(N(C)Cc3ccco3)ncn2)c1	-2%[0.501 µM]	nt	nt	nt	nt	-29%
Cc1ccc(OCC(=O)c2c(O)c3ccccc3oc2=O)cc1C	12%[12.7 µM]	?	-1%	16%	40µM*	8%
CC1CCN(Cc2ccc(NC(=O)CC3Oc4ccccc4NC3=O)cc2)CC1 (stereo not given)	50µM*	9%	nt	34%	-27%	-25%
O=C(CCCC(=O)N1CCCc2ccccc21)N1CCCc2ccccc21	21%	10%	6%	27%	-9%	2%
O=S1(=O)CCN(Cc2ccc(Cl)c(Cl)c2)CC1	2%[12.7 µM]	-2%	-3%	16%	-3%	12%
CC1CCN(C(=O)COC(=O)c2ccc3c(c2)C(=O)N(Cc2ccco2)C3=O)CC1	56µM*	-13%	-10%	28%	-14%	nt
SMILES	G9a inh	BAZ2B inh	L3MBTL1 block	HP1b chromo inh	JMJD2A Tudor inh	Sfp PPTase inh
COc1cc(NC(=O)CCS(=O)(=O)c2ccc(Br)cc2)cc(OC)c1	-5%[59 µM]	2%	nt	0%	-2%	nt
CC(=O)c1ccc(NC(=O)CN2C(=O)NC3(CCc4ccccc43)C2=O)cc1 (stereo not given)	nt	nt	-4%	28%	-11%	nt
CN1C(=O)/C(=C\C(=O)c2cccs2)c2ccccc21	20µM*	20µM*	-4%	45µM*	50µM*	45µM*
COc1ccc(C(=S)N2CCCCCC2)cc1	6.3µM*	3%	?	?	89µM*	-1%
CCC(=O)Nc1cc(-c2nc3ccccc3s2)c(Cl)cc1Cl	-27%[59 µM]	?	nt	25%	-3%	nt
CCOc1ccc(NC(=O)c2cccc(-n3cccc3)c2)cc1S(=O)(=O)N1CCOCC1	-7%[2.33 µM]	5µM*	5.6µM*	nt	nt	nt
CNc1ccc(Br)cc1C(O)c1ccccc1 (stereo not given)	43%[12.7 µM]	20%	5%	13%	-11%	89µM*
COc1ccc(CCN2CC(C(=O)NCCc3ccc(C)cc3)CC2=O)cc1OC (stereo not given)	2%[59 µM]	56µM*!	nt	-12%	-35%	10%
CC(=O)N[C@@H](Cc1ccc(O)cc1)C(=O)N[C@H](C(=O)N[C@@H](C)C(=O)N[C@H](C#N)CC(=O)O)C(C)C	8%[12.7 µM]	-3%	2%	nt	nt	nt
O=c1c([N+](=O)[O-])c(O)c2ccccc2n1Cc1ccccc1	28µM*	-17%	nt	18%	-28%	?
S=C1NC2(CCCCC2)NN1c1ccccc1	14µM*	79µM*	8%	54%	-25%	-61%
CC(NCC(O)COCc1ccc(Cl)cc1)c1ccccc1 (stereo not given)	-9%[59 µM]	-1%	nt	32%	-13%	20%
N#Cc1c(N2CCN(C(=O)c3ccccc3)CC2)nc(-c2ccccc2)c2c1CCCC2	-3%[12.7 µM]	7%	nt	104%	28%	?
O=S(=O)(c1ccc(F)cc1)N1CCN(c2nc(-c3cccs3)nc3cc(Cl)ccc23)CC1	nt	nt	nt	35%	-2%	nt
O=[N+]([O-])c1cccc(S(=O)(=O)NCCCn2ccnc2)c1	25%[59 µM]	50µM*	-1%	1%	-23%	12%
Cc1ccc(S(=O)(=O)SCCCSS(=O)(=O)c2ccc(C)cc2)cc1	nt	nt	nt	7.1µM*	2.8µM*	nt
O=C(CSc1nnc2scc(-c3ccccc3)n12)NCc1ccco1	79µM*	-35%	0%	12%	-6%	3%
c1ccc2c(c1)nc(N1CCCCCC1)c1ccccc12	81%	129%	117%	290%	18µM*	-2%
Cc1cc(Cl)ccc1OCCCC(=O)N1CCCCC1	15%[12.7 µM]	47%	nt	44%	18%	79µM*
Cc1ccc(-n2nc(C)c(NC(=O)CCl)c2C)cc1C	-4%	3%	-2%	23%	7%	13%
